Data reported in PubChem BioAssay (EPA / NIEHS).
The source made the active and inactive calls. Rule for the calls: active = hit-call score of the fitted dose curve at least 0.9, where 1 is the maximum; inactive = score below 0.9.

Legend:
[1] = ATG_EGR_CIS: Attagene CIS-FACTORIAL HepG2 Assay for human Early Growth Response 1 (EGR1) (AID 2282938); conditions: HepG2 Attagene CIS-FACTORIAL EGR reporter mRNA; actives raise or lower the signal
How it was run: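 Endogenous TF activity in HepG2 liver cells was gauged through cis-promoter reporter constructs transiently transfected. After 24 h dosing, reporter mRNA was quantified by RT-PCR and capillary electrophoresis, and curves fitted in both directions versus DMSO.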

[2] = ATG_M_19_CIS: Attagene CIS-FACTORIAL HepG2 Assay for M19 Transcription Factor (Internal Marker) (AID 2282939); conditions: HepG2 Attagene CIS-FACTORIAL M19 internal marker reporter; actives raise or lower the signal
How it was run: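 Internal marker readout, fitted in both directions against DMSO, from HepG2 cells carrying transfected cis-element reporter constructs; RT-PCR and capillary electrophoresis of reporter mRNA after 24 h exposure.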

[3] = ATG_ERE_CIS: Attagene CIS-FACTORIAL HepG2 Assay for Estrogen Response Element (ERE) (AID 2282940); conditions: HepG2 ERE cis-reporter, Attagene RNA transcript; actives raise or lower the signal
How it was run: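 After 24 h compound treatment, RNA from transfected HepG2 cells was reverse-transcribed, reporter cDNA PCR-amplified, FAM-labelled, HpaI-cut and resolved by capillary electrophoresis. ERE-driven cis reporter transcripts reflect endogenous factors; gain or loss scored against DMSO.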

[4] = ATG_Ets_CIS: Attagene CIS-FACTORIAL HepG2 Assay for human Erythroblast Transformation Specific (ETS) (AID 2282941); conditions: HepG2 ETS cis-reporter transcription; AC50: actives raise or lower the signal unless noted; outcome: actives raise or lower the signal unless noted
How it was run: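 RT-PCR/capillary electrophoresis fluorescence read-out of reporter mRNA; HepG2 transient multi-reporter transfection; 24 h compound exposure; gain or loss of signal fitted bidirectionally relative to DMSO.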

[5] = target: Hepatocyte nuclear factor 3-beta (Homo sapiens) (UniProt Q9Y261); test: ATG_FoxA2_CIS: Attagene CIS-FACTORIAL HepG2 Assay for human Forkhead box A2 (FOXA2) (AID 2282942); conditions: HepG2 cis-reporter transcription factor activity, 24 h; actives raise or lower the signal
How it was run: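 Endogenous transcription factor activity was read in HepG2 cells carrying transiently transfected cis-promoter reporter units. After 24 h dosing, reporter mRNA was quantified by RT-PCR and capillary electrophoresis, and values fitted bidirectionally versus DMSO.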

[6] = ATG_FoxO_CIS: Attagene CIS-FACTORIAL HepG2 Assay for human Forkhead box O (FoxO) (AID 2282943); conditions: HepG2 Attagene cis-reporter, FoxO element, mRNA; actives raise or lower the signal
How it was run: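 Transfected HepG2 reporter cells exposed to test chemical for 24 h; reporter RNA measured by reverse transcription, PCR and fluorescent capillary electrophoresis; curves fitted for increases and decreases against DMSO.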

[7] = ATG_GATA_CIS: Attagene CIS-FACTORIAL HepG2 Assay for human GATA Binding Protein (AID 2282944); conditions: HepG2 GATA cis-element reporter, Attagene multiplex mRNA; actives raise or lower the signal
How it was run: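 Reporter transcripts from a GATA cis-regulated unit, among multiplexed reporters in transfected HepG2 cells, were measured by RT-PCR with capillary electrophoresis after 24 h dosing. Induction or loss scored relative to DMSO.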

[8] = ATG_GLI_CIS: Attagene CIS-FACTORIAL HepG2 Assay for human Zinc Finger Protein GLI1 (AID 2282945); conditions: HepG2, Attagene cis-factorial reporter mRNA, GLI element; actives raise or lower the signal
How it was run: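 Transiently transfected HepG2 cells report endogenous transcription factor activity via cis-element-driven reporter units. After 24 h compound exposure, reporter mRNA was measured by RT-PCR with capillary electrophoresis; bidirectional fitting against DMSO baseline.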

[9] = target: Bile acid receptor (Homo sapiens) (UniProt Q96RI1); test: ATG_IR1_CIS: Attagene CIS-FACTORIAL HepG2 Assay for human Nuclear Receptor Subfamily 1 Group H Member 4 (NR1H4), IR1 submotif (AID 2282946); conditions: IR1 reporter transcription, actives raise or lower the signal
How it was run: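 Fluorescence of capillary-separated, HpaI-digested RT-PCR reporter products gave IR1-element mRNA induction in HepG2 cells 24 h after dosing. Endogenous transcription factors drove the cis-regulated reporters; activity was fitted bidirectionally against DMSO.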

[10] = ATG_GRE_CIS: Attagene CIS-FACTORIAL HepG2 Assay for human Glucocorticoid Response Elements (GRE) (AID 2282947); conditions: HepG2 GRE cis-reporter, Attagene multiplex mRNA; AC50: actives raise or lower the signal unless noted; outcome: actives raise or lower the signal unless noted
How it was run: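 Fluorescence intensity of reporter-specific cDNA fragments, separated by capillary electrophoresis, provides the signal. Constructs carry cis-regulating promoters in transiently transfected HepG2 liver cells; 24 h incubation; fitting is bidirectional against DMSO.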

Measured: AC50

Sequence of Hepatocyte nuclear factor 3-beta (Homo sapiens) (Q9Y261 whole entry, looked up): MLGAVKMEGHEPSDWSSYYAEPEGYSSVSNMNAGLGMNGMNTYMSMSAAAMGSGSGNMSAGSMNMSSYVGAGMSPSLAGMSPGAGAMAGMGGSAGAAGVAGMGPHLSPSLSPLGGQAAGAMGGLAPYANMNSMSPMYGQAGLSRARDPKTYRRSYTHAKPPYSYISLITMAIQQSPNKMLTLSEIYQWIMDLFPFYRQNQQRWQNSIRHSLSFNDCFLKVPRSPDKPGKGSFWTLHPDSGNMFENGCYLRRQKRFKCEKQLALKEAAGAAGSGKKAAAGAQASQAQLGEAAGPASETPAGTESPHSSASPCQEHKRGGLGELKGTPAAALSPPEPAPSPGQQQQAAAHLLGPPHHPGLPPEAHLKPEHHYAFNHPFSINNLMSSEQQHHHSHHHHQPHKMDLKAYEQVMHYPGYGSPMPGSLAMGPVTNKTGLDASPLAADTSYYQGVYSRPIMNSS
Sequence of Bile acid receptor (Homo sapiens) (Q96RI1 whole entry, looked up): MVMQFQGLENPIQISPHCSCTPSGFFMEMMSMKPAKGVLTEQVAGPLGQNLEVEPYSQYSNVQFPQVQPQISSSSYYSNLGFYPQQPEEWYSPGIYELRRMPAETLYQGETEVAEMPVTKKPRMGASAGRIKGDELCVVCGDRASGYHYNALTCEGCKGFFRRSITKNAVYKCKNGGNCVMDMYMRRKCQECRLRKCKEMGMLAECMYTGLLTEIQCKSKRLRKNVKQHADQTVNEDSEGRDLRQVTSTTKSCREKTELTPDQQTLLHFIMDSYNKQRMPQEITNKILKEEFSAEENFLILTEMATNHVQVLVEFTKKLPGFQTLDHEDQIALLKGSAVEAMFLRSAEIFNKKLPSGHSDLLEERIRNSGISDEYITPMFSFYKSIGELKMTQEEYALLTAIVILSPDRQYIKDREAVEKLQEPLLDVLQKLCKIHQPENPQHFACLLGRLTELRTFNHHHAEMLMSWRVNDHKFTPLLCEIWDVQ

c1ccc(CNc2ncnc3c2ncn3C2CCCCO2)cc1 (stereo not given)
inactive: all assays above

O=C1C=CC(=O)N1c1cccc(N2C(=O)C=CC2=O)c1
inactive: all assays above

Cc1ccc(N=Nc2c(O)ccc3ccccc23)c(C)c1
active: [3] 5.07 µM
inactive: all other assays above

O=P(O)(O)CCC(F)(F)C(F)(F)C(F)(F)C(F)(F)C(F)(F)C(F)(F)F
not listed: [6] | [9]
inactive: all other assays above

CC(C)CCOCCC(C)C
active: [3] 26.8 µM
not listed: [9]
inactive: all other assays above

CCC(=O)C=Cc1ccc(OC)cc1
active: [1] 100 µM
not listed: [6] | [8] | [10]
inactive: all other assays above

Oc1c(Cl)ccc(Cl)c1Cl
not listed: [6]
inactive: all other assays above

FC1(F)C=CC(F)(F)C1(F)F
not listed: [6]
inactive: all other assays above

C=CC(=C)CC/C=C(\C)CCC=C(C)C
not listed: [6]
inactive: all other assays above

CCO[Si](C)(C)OCC
not listed: [9]
inactive: all other assays above

O=S(=O)(c1ccc(OCc2ccccc2)cc1)c1ccccc1O
inactive: [2] | [3] | [5]
active: [1] 33.4 µM | [4] 33.4 µM | [6] 50.8 µM | [7] 55.4 µM | [10] 42.4 µM

c1cc2cccc3c4cccc5cccc(c(c1)c23)c54
not listed: [8]
inactive: all other assays above

CC(C)(C)C1CCCCC1O (stereo not given)
not listed: [6]
inactive: all other assays above

COc1ccc(C#N)cc1
not listed: [9]
inactive: all other assays above

CCOC=C(C(=O)OCC)C(=O)OCC
not listed: [9]
inactive: all other assays above

O=CC(F)(F)C(F)(F)C(F)(F)C(F)F
not listed: [8]
inactive: all other assays above

O=P(O)(O)CCC(F)(F)C(F)(F)C(F)(F)C(F)(F)C(F)(F)C(F)(F)C(F)(F)C(F)(F)F
not listed: [8] | [10]
inactive: all other assays above

CCOC(OCC)C(=O)c1ccccc1
active: [3] 77.6 µM
not listed: [8] | [9]
inactive: all other assays above

c1ccc2c(c1)CCC2
not listed: [8]
inactive: all other assays above

CCOCCOCC
not listed: [8]
inactive: all other assays above

C/C=C/C(=O)C1=C(C)CCCC1(C)C
active: [1] 55.4 µM | [6] 138 µM
not listed: [8] | [9]
inactive: all other assays above

O=CC(F)(F)C(F)(F)C(F)(F)F
not listed: [8]
inactive: all other assays above

NC(C(F)(F)F)C(F)(F)F
not listed: [6]
inactive: all other assays above

Cc1cc(C(=C2C=CC(=Nc3ccc(S(=O)(=O)O)cc3)C=C2)c2ccc(Nc3ccc(S(=O)(=O)O)cc3)cc2)cc(S(=O)(=O)O)c1N
not listed: [6]
inactive: all other assays above

COC(=O)C(F)(F)C(F)(F)C(F)(F)F
not listed: [6]
inactive: all other assays above

CCCCCCOC(=O)c1ccc(O)cc1
active: [1] 52.2 µM | [3] 8.86 µM | [4] 54.1 µM | [9] 47.5 µM
not listed: [8]
inactive: all other assays above
